A selection: hits, their analogues and other compounds. The true share with any hit is near 2.5%.
Cruzain noTriton: blocks cruzain activity in detergent-free assay. Potency, µM, actives largely listed as inhibitors. purified cruzain, Z-FR-AMC fluorescence, no detergent. P25779. 200,000 compounds, 2.3% hits. AID 1476; further: nearly all actives have a fitted effect of over 40% in size
Target sequence (P25779 123-467 limits assumed): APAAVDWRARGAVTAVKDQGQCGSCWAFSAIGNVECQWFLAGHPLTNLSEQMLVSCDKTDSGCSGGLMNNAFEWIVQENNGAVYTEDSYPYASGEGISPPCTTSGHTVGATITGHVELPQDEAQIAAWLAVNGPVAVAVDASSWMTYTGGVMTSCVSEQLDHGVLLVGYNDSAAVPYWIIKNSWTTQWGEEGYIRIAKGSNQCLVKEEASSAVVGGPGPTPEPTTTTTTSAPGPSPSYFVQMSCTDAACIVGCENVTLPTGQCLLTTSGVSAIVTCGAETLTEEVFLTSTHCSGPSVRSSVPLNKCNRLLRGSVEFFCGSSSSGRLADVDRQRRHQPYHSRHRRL
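Purified cruzain at 1.5 nM, pre-incubated 15 min with compound at room temperature in 100 mM sodium acetate pH 5.5, 5 mM DTT, 0.00005% Triton X-100. Reaction started with 2 uM Z-FR-AMC; AMC fluorescence increase over 60 s gives rate.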
Cruzain Triton: inhibitors of Trypanosoma cruzi cruzain with detergent | purified cruzain, Z-FR-AMC fluorescence, 0.01% Triton | Potency, µM, actives largely listed as inhibitors | 200,000 compounds, 0.43% hits | AID 1478; further: nearly all actives have a fitted effect of over 40% in size
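Cysteine protease activity tested under reducing, mildly acidic conditions (100 mM sodium acetate pH 5.5, 5 mM DTT) plus 0.01% Triton X-100. Cruzain 1.5 nM; substrate Z-FR-AMC 2 uM; 15 min compound preincubation at room temperature.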
Large screens that a line does not name were inactive; ! = not active in a repeat. The call rests on the fitted dose curve; in most records, active means well fitted curve in the direction sought with a large enough effect; inconclusive means small, poorly fitted or top-dose-only effect, or another doubt; inactive means no such curve, though single readings can be large; an effect the other way counts as inactive or inconclusive.

CCOC(=O)c1ccc(CN(Cc2ccccc2C)S(=O)(=O)c2ccc(F)c(C)c2)cc1	Cruzain noTriton inconclusive
Cc1ccc(N(C)C(=O)Cn2cnc3onc(-c4ccc(F)cc4)c3c2=O)cc1C	none
O=C(CSc1nccn1Cc1ccco1)Nc1ccc(OC(F)(F)F)cc1	none
Nc1nonc1-c1nc2ccccc2n1Cc1c(Cl)cccc1Cl	Cruzain noTriton 25µM
O=C(CSc1ncnc2sc3c(c12)CCCC3)N1CCC(c2noc3ccc(F)cc23)CC1	Cruzain noTriton 15.8µM
COc1ccc2c(c1)c(=O)c(S(=O)(=O)c1ccc(C)c(C)c1)cn2CC(=O)Nc1ccccc1	none
CCOC(=O)CNC(=O)O[C@H]1C(=O)c2cc(OC)ccc2O[C@@H]1c1ccc(OC)c(Br)c1	Cruzain noTriton 13µM
COc1cccc(-c2nc(-c3ccc(NC(=O)c4cccnc4)cc3)no2)c1	none
CC(C)Cn1c(=O)c2sccc2n2c(CCCC(=O)NCC(C)c3ccccc3)nnc12 (configuration not stated)	none
N#CCCN/N=C(\Cc1nc2ccccc2[nH]1)c1ccccc1	none
O=C(CCc1ccccc1)NC(NC(=S)Nc1ccc(Br)cc1)C(Cl)(Cl)Cl (configuration not stated)	Cruzain noTriton 10µM
COc1cc(CNC(=O)c2cnc3c(-c4cccc(C)c4)c(C)nn3c2C)cc(OC)c1OC	Cruzain noTriton inconclusive
CCOc1ccc2nc(N3CCCC(C(=O)Nc4ccc(OC)cc4)C3)sc2c1 (configuration not stated)	none
CCCOc1ccc(/C=c2\sc3nc(-c4ccco4)nn3c2=O)cc1OCC	none
CCc1ccc(-c2csc3[n+]2CCN3C(C)=O)cc1	Cruzain Triton 18µM
CCCCn1c(Nc2ccccc2)nc2ccccc21	none
Cc1ccc(S(=O)(=O)N2CCN(C(=O)CSc3ncc(C(F)(F)F)cc3Cl)CC2)cc1	none
NC(=S)N/N=C/c1ccc(-c2cc(Cl)cc(Cl)c2)o1	Cruzain noTriton 10µM, Cruzain Triton 4.5µM
O=C(O)c1cccc(-n2cnc3cccnc32)c1	none
COc1ccc(N(C)S(=O)(=O)c2cccc(C(=O)Nc3ccc(OC)nc3)c2)cc1	none
COc1cccc(Nc2sc(C(=O)c3ccc4c(c3)OCO4)c(N)c2S(=O)(=O)c2ccccc2)c1	Cruzain noTriton 7.94µM
CC[C@@H](Nc1ncnc2nc[nH]c12)C(=O)O	none
O=C(CCCn1c(=O)c2cccn2c2ccccc21)NCCc1ccc(Cl)cc1	none
O=C(CSc1nnc2c(n1)[nH]c1ccc(F)cc12)OCc1ccccc1	Cruzain noTriton 13µM
COc1ccc(OC)c(C(=O)c2c(N)c(-c3nc(-c4ccc(C)c(C)c4)cs3)c3ccccn23)c1	none
COc1ccc(N/N=C(/C)c2cnnc(-c3ccccc3)n2)cc1	Cruzain noTriton 16µM
O=C(Nc1ccc2oc(-c3ccc4ccccc4c3)nc2c1)c1ccc(Cl)c(Cl)c1	none
C=C(C[C@]1(C(=O)OC)CC2(CC=C(C)C)C(=O)C(C(=O)CC(C)C)=C(O)C(CC=C(C)C)(C1)C2=O)C(=O)OC (some centres not stated)	Cruzain noTriton inconclusive
O=C(Cn1c(=O)oc2cc(S(=O)(=O)NC3CCCC3)ccc21)Nc1ccc(F)c(F)c1	none
COc1ccc(NS(=O)(=O)c2ccc(NS(=O)(=O)c3ccc4c(c3)OCCO4)cc2)cc1	none
O=C(COc1ccc2ccccc2c1)Nc1cccc(C(=O)Nc2ccccc2C(=O)O)c1	Cruzain noTriton inconclusive, Cruzain Triton 31.6µM
NC(=O)CSc1nnc(-c2cc3ccccc3o2)n1Cc1ccccc1	Cruzain noTriton inconclusive
Cc1c(O)nc(SCC(=O)Nc2ccc3c4c(cccc24)CC3)n(-c2ccccc2)c1=O	Cruzain noTriton inconclusive
Cc1ccc(CSc2ncc(Cl)c(C(=O)Oc3ccc(F)cc3)n2)cc1	none
COc1ccc(-c2[nH]n(-c3ccc([N+](=O)[O-])cc3)c(=O)c2C=NCc2ccc(F)cc2)cc1	Cruzain noTriton 25µM
Cc1ccc(-c2nc3ccccc3[nH]2)cc1NC(=O)COc1ccc(Cl)cc1Cl	none
Cc1c(C)n(Cc2ccccc2)c2ccc(C(=O)N3CCN(c4ccccc4)CC3)cc12	Cruzain noTriton inconclusive
CCOC(=O)c1cc(OC(=O)c2ccccc2F)n(-c2ccccc2)n1	none
CCCCn1c(C2CC(=O)N(c3ccc(OCC)cc3)C2)nc2ccccc21 (configuration not stated)	none
CC(=O)Nc1cccc(-c2csc(Nc3ccc(C)cn3)n2)c1	none
Cc1nn(-c2ccccc2)c(Cl)c1/C=N/Nc1ccc(S(=O)(=O)Nc2ccccc2C(=O)O)cc1[N+](=O)[O-]	Cruzain noTriton inconclusive, Cruzain Triton 14.1µM
CCCn1c(Nc2nc3ccccc3n2C)nc2ccccc21	Cruzain noTriton 20µM
O=C(CSc1oc(-c2ccccc2)nc1S(=O)(=O)c1ccc(Br)cc1)c1ccccc1	Cruzain noTriton 12.6µM
COc1cccc(N2CCN(C(=O)c3ccc(CS(=O)c4cccc(Cl)c4)o3)CC2)c1 (configuration not stated)	none
CCn1c(NC(=S)Nc2ccccc2)nc2ccccc21	Cruzain noTriton 25.1µM
O=C1CCCN1CCCNc1ncnc2c1[nH]c1ccc(Cl)cc12	Cruzain noTriton 15.8µM, Cruzain Triton 25.1µM
COc1ccc(OC(=O)c2nc(SCc3ccc(C)cc3)ncc2Cl)cc1	Cruzain noTriton 20µM
COc1ccc(-c2cc(C)nc(SCc3cccc(C(=O)O)c3)n2)cc1	none
Cc1nn(CC(=O)NCc2ccc(N(C)C)cc2)c(=O)c2nn(-c3ccccc3)c(C)c12	none
COc1cc(/C=C(\C#N)c2nc3ccccc3[nH]2)cc(Br)c1OCc1ccc(F)cc1	Cruzain noTriton 25.1µM
CCOC(=O)C1CCN(C(=O)Cn2ncc3c4ccccc4n(Cc4ccc(F)cc4)c3c2=O)CC1	Cruzain noTriton inconclusive
CCCCCSc1nnc2c(n1)[nH]c1c(C)cccc12	Cruzain noTriton inconclusive
O=C1/C(=C/c2ccc([N+](=O)[O-])cc2)C=C(c2ccccc2)N1c1ccccc1	Cruzain noTriton 13µM
O=C(COC(=O)c1ccc(-c2nnc(-c3ccccc3)o2)cc1)c1ccccc1	Cruzain noTriton 7.94µM
Cc1ccc(CNC(=O)C2CCCN(S(=O)(=O)c3cccc4nsnc34)C2)cc1 (configuration not stated)	none
O=C(Nc1nc(-c2cccs2)cs1)c1cc2ccccc2oc1=O	none
COc1ccc(Nc2nc(-c3sc(NC(C)=O)nc3C)cs2)cc1	none
Cc1c(C(=O)N2CCCCCC2)c(S(=O)(=O)Nc2ccc(OC(F)(F)F)cc2)c(C)n1C	Cruzain noTriton inconclusive
Cc1ccc(C(=O)NCCc2nc3ccccc3[nH]2)cc1[N+](=O)[O-]	Cruzain Triton 4.47µM
COc1cccc(/C=C(\C#N)c2nc3ccc(C)cc3[nH]2)c1	Cruzain noTriton inconclusive
N#Cc1c(-c2cccnc2)c2c([nH]c1=S)CCCC2	none
Nc1c(C(=O)c2ccc3c(c2)OCO3)sc(Nc2ccccc2F)c1S(=O)(=O)c1ccccc1	Cruzain noTriton inconclusive
O=C(NCCc1ccccc1)c1cc(-c2ccc(Cl)c(Cl)c2)on1	none
COc1cc(S(=O)(=O)N2CCC(c3nc4ccccc4s3)CC2)ccc1S(=O)(=O)N1CC(C)CC(C)C1 (configuration not stated)	Cruzain noTriton 3.98µM
Cc1cc(=O)oc2cc(OCC(=O)NCCc3nc4ccccc4[nH]3)ccc12	Cruzain noTriton 2.5µM, Cruzain Triton 13µM
CCOc1ccc(-n2c(=O)c3c4c(sc3n(Cc3cccc(Cl)c3)c2=O)CCCC4)cc1	none
N#Cc1ccc(Oc2ccc(-c3nc4ccccc4nc3-c3ccccc3)cc2)cc1C#N	Cruzain noTriton inconclusive
CN1CCN(CCCN)CC1	none
N=C1SC(c2ccccc2)C(=O)N1c1ncc(Cc2ccccc2)s1 (configuration not stated)	Cruzain noTriton 7.9µM
Oc1ccc(C=Nc2cccc3ncccc23)c(O)c1	none
COc1ccc(N/C=C\C(=O)c2ccc3c(c2)OCO3)cc1OC	none
CNC(=O)C1CCC(Cn2c(=O)c3sccc3n(CC(=O)N3CCCC3)c2=O)CC1 (configuration not stated)	none
